In PubChem BioAssay (EPA / NIEHS):
The source made the active and inactive calls. The calls were made as follows: active = hit-call score of the fitted dose curve at least 0.9, where 1 is the maximum; inactive = score below 0.9.

Assays:
[1] = read-out: TIMP metallopeptidase inhibitor 2 (TIMP2), TIMP2 (gene 7077); assay: BSK_KF3CT_TIMP2: BioMAP Diversity Plus: KF3CT Assay for TIMP metallopeptidase inhibitor 2 (TIMP2) Biomarker Activity (AID 2283071); settings: primary human keratinocytes with fibroblasts; actives raise or lower the signal
Method in brief: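 Co-culture of human primary keratinocytes and foreskin fibroblasts, measured 24 h after chemical dosing. TIMP-2 quantified by ELISA and fitted in both directions relative to DMSO. Cytotoxicity checked in parallel cultures by SRB total-protein staining.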

[2] = read-out: Transforming growth factor beta 1 (TGFb1), TGFB1 (gene 7040); assay: BSK_KF3CT_TGFb1: BioMAP Diversity Plus: KF3CT Assay for Transforming growth factor beta 1 (TGFb1) Biomarker Activity (AID 2283072); settings: primary human keratinocytes with fibroblasts; actives raise or lower the signal
Method in brief: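 Human keratinocyte/foreskin fibroblast co-culture; TGF-b1 measured by ELISA 24 h after dosing, fitted bidirectionally versus DMSO. Cytotoxicity checked in parallel cultures by total protein (SRB staining, 560 nm).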

[3] = read-out: C-C motif chemokine 2 (Homo sapiens) (UniProt P13500); assay: BSK_KF3CT_MCP1: BioMAP Diversity Plus: KF3CT Assay for Monocyte Chemoattractant Protein 1 (MCP1/CCL2) Biomarker Activity (AID 2283073); settings: primary human keratinocytes with fibroblasts; actives raise or lower the signal
Method in brief: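 ELISA readout of MCP-1 after 24 h chemical dosing of a human skin primary co-culture of keratinocytes and foreskin fibroblasts. Activity was fitted in both directions against DMSO.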

[4] = read-out: Matrix Metallopeptidase 9 (MMP9), MMP9 (gene 4318); assay: BSK_KF3CT_MMP9: BioMAP Diversity Plus: KF3CT Assay for Matrix Metallopeptidase 9 (MMP9) Biomarker Activity (AID 2283074); settings: primary human keratinocytes with fibroblasts; actives raise or lower the signal;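 also: MMP9 protein level quantified by ELISA in the co-culture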
Method in brief: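 Human keratinocyte and foreskin fibroblast co-culture exposed to chemicals for 24 h; MMP9 biomarker measured by ELISA, bidirectional fitting relative to DMSO; cytotoxicity tracked by SRB total protein staining in parallel cultures.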

[5] = read-out: urokinase plasminogen activator (uPA), PLAU (gene 5328); assay: BSK_KF3CT_uPA: BioMAP Diversity Plus: KF3CT Assay for urokinase plasminogen activator (uPA) Biomarker Activity (AID 2283075); settings: primary human keratinocytes with fibroblasts; actives raise or lower the signal
Method in brief: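 Primary human keratinocyte/foreskin fibroblast co-culture exposed to chemical; uPA measured by ELISA at 24 h. Bidirectional fit versus DMSO, with parallel SRB total-protein staining for cytotoxicity.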

CD40, CD40 (gene 958) [6] = assay: BSK_LPS_CD40: BioMAP Diversity Plus: LPS Assay for CD40 Biomarker Activity (AID 2283076); settings: primary human HUVEC with PBMC; actives raise or lower the signal
Method in brief: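 Cells were dosed, incubated 24 h, then assayed for CD40 by ELISA. Gain or loss of signal was analysed relative to DMSO controls. The culture paired human umbilical vein endothelium with peripheral blood mononuclear cells.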

[7] = read-out: E-selectin (Homo sapiens) (UniProt P16581); assay: BSK_LPS_Eselectin: BioMAP Diversity Plus: LPS Assay for Eselectin Biomarker Activity (AID 2283077); settings: primary human HUVEC with PBMC; actives raise or lower the signal
Method in brief: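 Primary human vascular co-culture (endothelium plus PBMC) was dosed with chemical, then E-selectin quantified by ELISA at 24 h. Endpoint values derive from bidirectional curve fitting relative to DMSO.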

[8] = read-out: Interleukin-8 (IL8), CXCL8 (gene 3576); assay: BSK_LPS_IL8: BioMAP Diversity Plus: LPS Assay for Interleukin-8 (IL8) Biomarker Activity (AID 2283078); settings: primary human HUVEC with PBMC; actives raise or lower the signal
Method in brief: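 Readout is IL-8 by ELISA, taken 24 h after compounds were added to LPS-stimulated endothelial/PBMC co-cultures. Both increases and decreases relative to DMSO control were scored through bidirectional fitting.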

[9] = BSK_LPS_SRB: Viability Assessment in the BioMAP Diversity Plus: LPS Assay (AID 2283079); settings: primary human HUVEC with PBMC;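 also: total protein by sulforhodamine B absorbance as a cytotoxicity measure; measured one day after compound addition; fitted in both directions against DMSO so loss or gain of signal counts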
Method in brief: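 Readout is SRB absorbance at 560 nm (0.1% stain, TCA-fixed parallel cultures) as a total-protein cytotoxicity measure. Cells: primary human umbilical vein endothelium plus peripheral blood mononuclear cells, 24 h after chemical exposure; DMSO served as baseline.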

[10] = read-out: Interleukin-1 alpha (IL1a), IL1A (gene 3552); assay: BSK_LPS_IL1a: BioMAP Diversity Plus: LPS Assay for Interleukin-1 alpha (IL1a) Biomarker Activity (AID 2283080); settings: primary human HUVEC with PBMC; actives raise or lower the signal
Method in brief: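 ELISA read-out of IL-1 alpha from a human primary vascular co-culture (endothelium plus PBMC) under LPS, sampled 24 hours post-dosing. Activity was fitted in both directions relative to DMSO controls.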

[11] = read-out: Monocyte Chemoattractant Protein-1 (MCP1), CCL2 (gene 6347); assay: BSK_LPS_MCP1: BioMAP Diversity Plus: LPS Assay for Monocyte Chemoattractant Protein-1 (MCP1) Biomarker Activity (AID 2283081); settings: primary human HUVEC with PBMC; actives raise or lower the signal;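 also: secreted MCP-1 protein quantified by ELISA in culture supernatant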
Method in brief: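 Human endothelial–PBMC co-cultures were dosed with chemical, then LPS-driven MCP-1 levels were quantified by ELISA at 24 h. Activity in either direction was fitted versus DMSO negative control.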

[12] = BSK_LPS_PGE2: BioMAP Diversity Plus: LPS Assay for Prostaglandin E2 (PGE2) Biomarker Activity (AID 2283082); settings: primary human HUVEC with PBMC; actives raise or lower the signal
Method in brief: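 HUVEC plus human PBMC co-culture stimulated with LPS; secreted PGE2 quantified by ELISA 24 h after chemical dosing. Activity fitted bidirectionally against DMSO baseline; parallel SRB staining (0.1% SRB after 10% TCA fixation, 560 nm) flags overt cytotoxicity.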

[13] = read-out: Tissue Factor, F3 (gene 2152); assay: BSK_LPS_TissueFactor: BioMAP Diversity Plus: LPS Assay for Tissue Factor Biomarker Activity (AID 2283084); settings: primary human HUVEC with PBMC; actives raise or lower the signal
Method in brief: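 ELISA signal for cell-surface Tissue Factor (CD142) was read 24 h after compound dosing of an LPS-stimulated human endothelial–PBMC primary co-culture. Gain or loss of signal was scored relative to DMSO.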

[14] = read-out: Tumor necrosis factor (Homo sapiens) (UniProt P01375); assay: BSK_LPS_TNFa: BioMAP Diversity Plus: LPS Assay for Tumour Necrosis Factor alpha (TNFa) Biomarker Activity (AID 2283085); settings: primary human HUVEC with PBMC; actives raise or lower the signal
Method in brief: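 Human umbilical vein endothelial cells co-cultured with PBMC and stimulated with LPS. TNFa was measured by ELISA 24 h after chemical dosing, fitted bidirectionally relative to DMSO.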

[15] = read-out: Vascular cell adhesion molecule 1 (VCAM1), VCAM1 (gene 7412); assay: BSK_LPS_VCAM1: BioMAP Diversity Plus: LPS Assay for Vascular cell adhesion molecule 1 (VCAM1) Biomarker Activity (AID 2283086); settings: primary human HUVEC with PBMC; actives raise or lower the signal
Method in brief: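 Human umbilical vein endothelial cells co-cultured with PBMC and stimulated with LPS; VCAM-1 measured by ELISA 24 h after dosing. Bidirectional curve fitting against DMSO baseline; cytotoxicity tracked in parallel by SRB total-protein staining.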

CD40, CD40 (gene 958) [16] = assay: BSK_SAg_CD40: BioMAP Diversity Plus: SAg Assay for CD40 Biomarker Activity (AID 2283088); settings: primary human HUVEC with PBMC; actives raise or lower the signal
Method in brief: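 Compounds were dosed onto a human primary endothelial–PBMC co-culture, and after 24 h CD40 was quantified by ELISA using a fluorescence signal. Activity in either direction was fitted relative to DMSO.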

CD69, CD69 (gene 969) = assay: BSK_SAg_CD69: BioMAP Diversity Plus: SAg Assay for CD69 Biomarker Activity (AID 2283089); settings: primary human HUVEC with PBMC; actives raise or lower the signal;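 also: cell surface CD69 protein quantified by ELISA with fluorescence detection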
Method in brief: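 ELISA, fluorescence read-out: CD69 on human umbilical vein endothelial cell + PBMC co-culture, 24 h post-dosing. Gain or loss of signal fitted bidirectionally against DMSO baseline.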

[17] = read-out: Monocyte Chemoattractant Protein-1 (MCP1), CCL2 (gene 6347); assay: BSK_SAg_MCP1: BioMAP Diversity Plus: SAg Assay for Monocyte Chemoattractant Protein-1 (MCP1) Biomarker Activity (AID 2283090); settings: primary human HUVEC with PBMC; actives raise or lower the signal
Method in brief: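 MCP-1 levels in the endothelial–PBMC SAg co-culture were quantified by ELISA at 24 h post-dosing; both increases and decreases versus DMSO scored. Cytotoxicity monitored by SRB total protein in parallel cultures.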

[18] = read-out: Macrophage colony-stimulating factor (MCSF), CSF1 (gene 1435); assay: BSK_LPS_MCSF: BioMAP Diversity Plus: LPS Assay for Macrophage colony-stimulating factor (MCSF) Biomarker Activity (AID 2283083); settings: primary human HUVEC with PBMC; actives raise or lower the signal
Method in brief: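 ELISA readout of M-CSF after 24 h compound exposure in a human endothelial/PBMC co-culture. Activity, in either direction, is fitted relative to DMSO vehicle.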

CD38, CD38 (gene 952) = assay: BSK_SAg_CD38: BioMAP Diversity Plus: SAg Assay for CD38 Biomarker Activity (AID 2283087); settings: primary human HUVEC with PBMC; actives raise or lower the signal
Method in brief: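 Human HUVEC plus PBMC co-culture stimulated with superantigen; CD38 measured by ELISA 24 h after chemical dosing. Fluorescence read-out, bidirectional fit against DMSO; cytotoxicity tracked in parallel by SRB and Alamar Blue.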

Measured: AC50

Sequence of E-selectin (Homo sapiens) (P16581 whole entry, looked up): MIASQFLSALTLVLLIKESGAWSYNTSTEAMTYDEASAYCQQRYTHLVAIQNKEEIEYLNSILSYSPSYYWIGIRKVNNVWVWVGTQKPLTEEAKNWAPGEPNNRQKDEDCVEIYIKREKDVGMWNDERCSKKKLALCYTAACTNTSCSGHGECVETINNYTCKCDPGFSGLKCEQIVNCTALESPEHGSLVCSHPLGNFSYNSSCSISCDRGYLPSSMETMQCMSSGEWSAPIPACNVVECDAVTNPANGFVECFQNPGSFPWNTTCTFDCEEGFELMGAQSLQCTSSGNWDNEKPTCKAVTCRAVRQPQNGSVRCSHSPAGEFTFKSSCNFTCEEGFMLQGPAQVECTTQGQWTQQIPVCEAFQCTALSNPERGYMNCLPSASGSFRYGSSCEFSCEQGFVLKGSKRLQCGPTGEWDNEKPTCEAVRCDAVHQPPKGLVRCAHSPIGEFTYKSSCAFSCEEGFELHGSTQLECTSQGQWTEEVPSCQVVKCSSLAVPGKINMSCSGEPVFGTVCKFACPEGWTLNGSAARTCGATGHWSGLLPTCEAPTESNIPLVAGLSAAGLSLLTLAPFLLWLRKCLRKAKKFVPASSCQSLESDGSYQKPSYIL
Sequence of Tumor necrosis factor (Homo sapiens) (P01375 whole entry, looked up): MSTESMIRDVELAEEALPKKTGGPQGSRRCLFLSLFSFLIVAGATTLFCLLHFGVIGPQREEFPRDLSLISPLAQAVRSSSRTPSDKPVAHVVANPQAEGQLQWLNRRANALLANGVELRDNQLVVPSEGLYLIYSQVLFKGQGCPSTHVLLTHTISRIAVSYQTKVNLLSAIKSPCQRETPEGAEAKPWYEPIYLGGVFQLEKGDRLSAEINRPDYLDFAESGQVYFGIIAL

CN(C[C@@H](CC[N+]12CCC(C3CCCCC3)(CC1)CC2)c1ccc(Cl)c(Cl)c1)C(=O)c1cc(C(F)(F)F)cc(C(F)(F)F)c1
inactive: [12]
active: [1] 7.76 µM | [2] 7.34 µM | [3] 9.72 µM | [4] 7.39 µM | [5] 10.5 µM | CD40, CD40 (gene 958) [6] 19.1 µM | [7] 26.4 µM | [8] 24.8 µM | [9] 24.6 µM | [10] 18.4 µM | [11] 23.4 µM | [13] 25 µM | [14] 13.7 µM | [15] 31.3 µM | CD40, CD40 (gene 958) [16] 20 µM | CD69, CD69 (gene 969) 21.9 µM | [17] 17.1 µM

CN(C)C(=O)C1(N2CCCCC2)CCN(CC[C@@]2(c3ccc(Cl)c(Cl)c3)CN(C(=O)c3ccccc3)CCO2)CC1
inactive: [12]
active: [1] 32.7 µM | [2] 29.8 µM | [3] 35 µM | [4] 25.5 µM | [5] 32.1 µM | CD40, CD40 (gene 958) [6] 16.8 µM | [7] 29.2 µM | [8] 25.7 µM | [9] 18.9 µM | [10] 18.9 µM | [18] 20.8 µM | [13] 31.2 µM | [14] 35.4 µM | [15] 26.6 µM | CD38, CD38 (gene 952) 21.3 µM | CD40, CD40 (gene 958) [16] 18.9 µM | CD69, CD69 (gene 969) 16.5 µM | [17] 22.2 µM

CC(C)(C)c1csc(-c2cc3cc(OCc4ccccc4CC(=O)O)ccc3o2)n1
active: [1] 20.3 µM | [2] 10.8 µM | [3] 20 µM | [4] 13.7 µM | [5] 20.7 µM | CD40, CD40 (gene 958) [6] 20.7 µM | [7] 30.9 µM | [9] 20.9 µM | [10] 20.5 µM | [18] 27.2 µM | [14] 17.7 µM | [15] 18.8 µM | CD38, CD38 (gene 952) 17.9 µM | CD40, CD40 (gene 958) [16] 19.1 µM | CD69, CD69 (gene 969) 19.8 µM | [17] 29.9 µM
inactive: [8] | [12] | [13]
